In the assay the test system is Vero E6 infected with SARS-CoV-2. Kind of assay: morphology score (similarity to uninfected cells); higher = more like uninfected cells. The settings on record: 24 h.
Turning to `COc1nccc(-c2c(-c3ccc(F)cc3)ncn2C2CCNCC2)n1` (10 µM), the morphology score was -0.0202.

For `COc1ccc(-c2ccc3c(N4CCOC[C@@H]4C)nc(N4CCOC[C@@H]4C)nc3n2)cc1CO` (0.833333 µM), the morphology score is -0.0692.

As for `COC(=O)c1ccc(O)cc1` [methylparaben] (10 µM), the morphology score was -0.112.

In turn, `Cc1ccc([N+](=O)[O-])cc1O` [2-methyl-5-nitrophenol] (10 µM) displayed a morphology score of 0.0626.

`O=C(N[C@H](CO)[C@H](O)c1ccc([N+](=O)[O-])cc1)C(Cl)Cl` [chloramphenicol] (10 µM) came in with a morphology score of -0.278.

As to `CC(C)C[C@H](NC(=O)[C@@H](O)[C@H](N)Cc1ccccc1)C(=O)O` [ubenimex] (10 µM), the morphology score is 0.237.

Compound `C=CC(=O)Nc1cccc(Nc2nc(Nc3ccc(OCCOC)cc3)ncc2F)c1` (0.833333 µM) returned a morphology score of -0.0246.

Take `O=C(Nc1ccccc1)N1CCC(Cc2cnc3ccccc3c2)CC1` (10 µM): the morphology score is -0.147.

Compound `NS(=O)(=O)c1cc(C2(O)NC(=O)c3ccccc32)ccc1Cl` (centres undefined) [chlorthalidone] (10 µM) gave a morphology score of 0.13.

Compound `CCCCCCCC/C=C/C(=O)O` [trans-2-undecenoic-acid] (10 µM) came in with a morphology score of 0.204.

Compound `C[C@@H](O)[C@H]1C(=O)N2C(C(=O)O)=C(S[C@@H]3CN[C@H](C(=O)Nc4cccc(C(=O)O)c4)C3)[C@H](C)[C@H]12` [ertapenem] (10 µM) came in with a morphology score of 0.126.

Compound `COc1cc(C[C@H]2C(=O)OC[C@@H]2Cc2ccc(OC)c(OC)c2)ccc1O` [arctigenin] (10 µM) gave a morphology score of 0.0564.

Consider `Cc1cc(C(N)=O)ccc1-n1c(CCC(=O)O)ccc1-c1ccc(-n2ccnc2)cc1` (10 µM), for which the morphology score amounted to 0.066.

Regarding `CC1(C)CCC(C)(C)c2cc(C(=O)Nc3ccc(C(=O)O)cc3)ccc21` (10 µM), the morphology score is -0.326.

For the compound `O[C@@H](CN1CCNCC1)Cn1c2ccc(Br)cc2c2cc(Br)ccc21` [BAX-channel-blocker] (0.833333 µM), the morphology score worked out at 0.121.

In turn, `Cc1nc2c(c(=O)[nH]1)CSCC2` (10 µM) had a morphology score of 0.0297.

Turning to `O=C(c1cccc(Cl)c1F)N1CCN(Cc2cccc(Nc3nccs3)n2)CC1` (0.833333 µM), the morphology score came to 0.202.

For the compound `COc1cc2c(N3CCN(C(=O)Nc4ccc(OC(C)C)cc4)CC3)ncnc2cc1OCCCN1CCCCC1` [tandutinib] (10 µM), the morphology score was -0.0843.

`O=C1c2ccccc2-c2c(NCCc3ccccc3)c(=O)[nH]c3cccc1c23` (10 µM) returned a morphology score of -0.00844.

The compound `CCN(CC)CCOC(=O)C(c1ccccc1)c1ccccc1` [adiphenine] (10 µM) came in with a morphology score of -0.106.

The compound `O=C1C(O)=C([C@H]2CC[C@H](c3ccc(Cl)cc3)CC2)C(=O)c2ccccc21` [atovaquone] (0.833333 µM) had a morphology score of 0.028.

The compound `C=CC(=O)Nc1cc2c(Nc3ccc(F)c(Cl)c3)ncnc2cc1OCCCN1CCOCC1` [canertinib] (10 µM) had a morphology score of -0.116.

For `COc1cc(C(=O)NCCCCCC(=O)O)cc(OC)c1OC` [capobenic-acid] (10 µM), the morphology score is 0.0878.

In the case of `CSc1ccc([C@H]2CN3CCC[C@H]3c3ccccc32)cc1` (racemic) (10 µM), the morphology score came out at 0.328.

Compound `CC(=O)NC[C@H]1CN(c2ccc(N3CCN(C(=O)CO)CC3)c(F)c2)C(=O)O1` [eperezolid] (10 µM) registered a morphology score of 0.0417.

Compound `O=c1[nH]c2cc(C(F)(F)F)c(N3CCOCC3)cc2n(CP(=O)(O)O)c1=O` (10 µM) displayed a morphology score of 0.119.

Consider `CCC[C@@H]1CC(=O)N([C@@H](CC)C(N)=O)C1` [Brivaracetam] (10 µM), for which the morphology score worked out at 0.0266.

`O=c1c(-c2ccc(O)cc2)coc2cc(O)cc(O)c12` [genistein] (10 µM) came in with a morphology score of -0.211.

For the compound `CC(C)(C)NCC(O)c1ccc(O)c(CO)c1` (centres undefined) [albuterol] (10 µM), the morphology score is 0.108.

In turn, `O=P(O)(O)CN(CCN(CP(=O)(O)O)CP(=O)(O)O)CP(=O)(O)O` (10 µM) showed a morphology score of 0.137.

The compound `Cc1c(CC(C)(C)C(=O)O)n(Cc2ccc(Cl)cc2)c2ccc(F)cc12` (10 µM) had a morphology score of -0.214.

`Nc1ncnc2c1ncn2[C@@H]1O[C@H](COP(=O)(O)OP(=O)(O)OP(=O)(O)OP(=O)(O)OC[C@H]2O[C@@H](n3cnc4c(N)ncnc43)[C@H](O)[C@@H]2O)[C@@H](O)[C@H]1O` [diadenosine-tetraphosphate] (10 µM) displayed a morphology score of 0.0713.

The compound `Nc1nonc1/C(=N/O)Nc1ccc(F)c(Cl)c1` (10 µM) came in with a morphology score of 0.043.

In turn, `CN1CC[C@@]2(C)c3cc(O)ccc3N(C)[C@@H]12` [eseroline-(-)] (10 µM) displayed a morphology score of 0.137.

On to `C[C@@H](Oc1ccc(Cl)cc1)c1ccnc2ncnn12` (10 µM), for which the morphology score was -0.0401.

`CC(C)(Oc1ccc(C(=O)c2ccc(Cl)cc2)cc1)C(=O)O` [fenofibric-acid] (10 µM) showed a morphology score of 0.137.

In the case of `CNC1CC(N)C(O)C(OC2OC(CO)C(O)C3OC4(OC(C(N)CO)C(O)C(O)C4O)OC23)C1O` (centres undefined) [Hygromycin B] (10 µM), the morphology score is 0.0213.

Compound `O=C1CCc2cc(OCCCCc3nnnn3C3CCCCC3)ccc2N1` [cilostazol] (10 µM) displayed a morphology score of -0.112.

Take `CCCCn1c(=O)c2[nH]c(C34CC5CC(CC3C5)C4)nc2n(CCCO)c1=O` (10 µM): the morphology score was -0.0475.
